Compound activity (PubChem)
MIN6 prolif: inducers of MIN6 beta-cell proliferation, primary screen, ATP luminescence, uHTS; proliferation, % at 10 µM; MIN6 cells proliferation, ATPlite luminescence, 48 h; cells starved in 0.2% serum; 100% = growth in 10% serum; actives 0.29% (n = 330,000); AID 2380, 2010;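 active means compounds whose signal lies at least 3.5 SD above the mean of all wells on their plate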
FAS-TE inh: FAS thioesterase domain inhibitors, primary screen, biochemical, fluorescence intensity, uHTS | recombinant FAS-TE, OMFH fluorogenic substrate, fluorescence endpoint | inhibition, % at 15 µM | Fatty acid synthase (Homo sapiens), P49327 | actives 0.67% (n = 360,000);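 active means compounds whose normalised, plate-corrected inhibition of enzyme fluorescence in the single-dose primary screen is 50% or more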
GRIN3A LBD mod: binders of NR3A ligand-binding domain, primary screen, biophysical, differential scanning fluorimetry, uHTS | Glutamate receptor ionotropic, NMDA 3A (GRIN3A) ligand-binding domain | NR3A LBD differential scanning fluorimetry, Tm shift; 0% = protein alone, 100% = glycine-bound protein | Tm shift relative to glycine control, % at 25 µM | actives 2.5% (n = 340,000) | AID 1259313, 2017;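 active means melting temperature shift of at least 10% of the positive control shift, at one fixed dose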
p-CIP stab down: p/CIP-EGFP fusion destabilizers, primary screen, fluorescence, F442A cells; 16 h; decrease of EGFP signal, % at 10 µM; actives 0.01% (n = 290,000);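 active means EGFP signal decrease of at least 30% at 10 µM or well 3 SD below plate mean, unless failing retest; inactive means the rest, including hits failing retest or dose response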
MPTP inh: mitochondrial permeability transition pore inhibitors, primary screen, biochemical, isolated mouse mitochondria, absorbance. Ca2+ swelling absorbance, 30 min. actives 1.4% (n = 360,000). inhibition, % at 10 µM;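 active means inhibition of 50% or more, scaled per plate between neutral and stimulator controls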
Rh123 counter: fluorescence retest of MPTP screen hits in isolated mitochondria, single concentration | actives 78% (n = 5,000) | membrane potential, Rhodamine 123 fluorescence | inhibition, % at 10 µM | shares compounds with MPTP inh; in the data active means inhibition above about 22%
MPTP swell DR: mitochondrial permeability transition pore inhibitors, dose response, biochemical, absorbance, uHTS hits; AID 651561, 2012; shares compounds with MPTP inh; IC50, µM; isolated mitochondria swelling; actives 58% (n = 780); in the data active means IC50 below about 20 µM
MPTP counter DR: fluorescent counter-screen in isolated mitochondria, dose response, counter-screen for MPTP inhibitor project, biochemical, fluorescence, uHTS hits; IC50, µM; AID 651564, 2012; isolated mitochondria counterscreen, fluorescence read-out; actives 49% (n = 780); shares compounds with MPTP inh; in the data active means IC50 below about 80 µM
Hits are given with their value; . = inactive; / = no result shown. Shown are actives, neighbours in structure and some others; about 4.1% of the full set was active somewhere.

SMILES | MIN6 prolif | FAS-TE inh | GRIN3A LBD mod | p-CIP stab down | MPTP inh | Rh123 counter | others
COc1cccc(C(=O)Nc2nnc(S(=O)(=O)N(C)Cc3ccc(F)cc3)s2)c1 | . | . | . | . | 56 | 80
CC/C(=C(\c1ccc(O)cc1)c1ccc(OCCN(C)C)cc1)c1ccccc1 | . | . | . | . | 103 | .
O=[N+]([O-])c1ccc(-c2nnc(CNC3CCCC3)o2)cc1 | . | . | . | . | . | /
C[C@@H]1CN([C@@H](C)CO)C(=O)CCCn2nncc2CO[C@@H]1CN(C)S(=O)(=O)c1ccc(F)cc1 | / | . | / | / | . | /
O=S(=O)(c1ccc(-c2csc(Nc3ccc(Br)cc3)n2)cc1)N1CCCC1 | . | . | 24.7 | . | 59.5 | 56.2
CC1Oc2ccccc2C=C1/C=N/NC(=O)c1ccccc1O (stereo not given) | . | . | 13 | . | 90 | 72
C[C@@H]1COc2cc(N3CCC[C@H]3CO)ccc2S(=O)(=O)N1 | / | . | / | / | . | /
Cc1ccc(C(=O)Nc2ccc(CN3CCCCC3)cc2)c(C)c1 | . | . | . | . | . | /
CC(c1ccc2ccccc2c1)c1ccccc1C(=O)O (stereo not given) | / | . | / | / | . | /
CCOC(=O)C1(CCOC)CCN(C/C=C/c2ccccc2OC)CC1 | / | . | . | / | 89.5 | 49.1
COc1ccc(CCN(C)C(=O)Cc2ccc(-c3ccccc3)cc2)cc1OC | . | . | . | . | 64 | 72
Cc1cccc(N2CC(C(=O)NC3CCCCCC3)CC2=O)c1C (stereo not given) | . | . | . | / | . | /
COc1ccc(OCCSCc2nnc(NC(=O)Nc3ccc(Cl)cc3)s2)cc1 | . | . | . | . | 94 | 71
CCOC(=O)C1(CCCc2ccccc2)CCN(Cc2nccn2CC)CC1 | . | . | . | . | 56.3 | 40.0
O=C(c1ccc(CSc2nc3ccncc3[nH]2)cc1)N1CCN(c2cccc(Cl)c2)CC1 | . | . | . | . | 90 | 103
CC(C)C(C(=O)NCc1ccccc1)N1CCN(C(=O)C2CCCO2)CC1 (stereo not given) | / | / | / | / | . | /
Cc1ccccc1OCCC(=O)Nc1ccc(N2CCOCC2)cc1N1CCOCC1 | . | . | . | / | . | /
COc1cccc(CNC(=O)c2cc3c(C)nc4ccccc4c3o2)c1 | . | . | . | . | 60 | 34
O=C(c1cc(C2CC2)on1)N1CCCC(N2CCN(c3cccc(C(F)(F)F)c3)CC2)C1 (stereo not given) | . | . | . | . | . | /
c1ccc(COc2ncnc3c2ncn3CCCNCC(c2ccccc2)c2ccccc2)cc1 | / | . | / | / | . | /
CCOc1ccc(N(C)S(=O)(=O)c2ccc(C)c(C(=O)OCC(=O)c3c[nH]c4ccccc34)c2)cc1 | . | . | 31 | . | 51 | 30
FC(F)(F)c1cc(CO[C@@H]2CCCN[C@@H]2c2ccccc2)cc(C(F)(F)F)c1 | . | . | . | / | 103 | . | MPTP swell DR=4.3;MPTP counter DR=54
O=C(OCCN1C(=O)c2cccc3c(N4CCOCC4)ccc(c23)C1=O)c1ccc(Cl)cc1 | . | . | . | . | . | /
Cc1cc(Br)ccc1NC(=S)Nc1cccc([N+](=O)[O-])c1 | . | . | . | . | 96.7 | 90.8
CCOC(=O)C1(CCOC)CCN(Cc2cccc(OCc3ccccc3)c2)CC1 | . | . | . | . | 55.3 | . | MPTP swell DR=14.6;MPTP counter DR=26.5
CCN(Cc1ccccc1)S(=O)(=O)c1ccc(C(=O)N(CCCN(C)C)c2nc3cc(C)cc(C)c3s2)cc1 | . | . | . | / | . | /
O=C(O)CSc1nc2ccccc2o1 | . | . | . | . | . | /
CC(=O)Nc1ccc(S(=O)(=O)N2CCC(c3nc4ccccc4[nH]3)CC2)cc1 | . | . | . | . | . | /
